High-throughput results (PubChem)
HP1b binding inh = HP1-beta chromodomain-methylated histone interaction inhibition. Potency, µM (doses to about 114 µM), for the others: at the top dose activity change, negative = inhibition, hits mostly inhibitors. P83916. AlphaScreen HP1-beta / biotin-H3K9me3 peptide binding. 390,000 tested, 0.56% active. AID 540317; also: nearly all actives have a fitted effect of over 70% in size
Target sequence (P83916 whole entry, looked up): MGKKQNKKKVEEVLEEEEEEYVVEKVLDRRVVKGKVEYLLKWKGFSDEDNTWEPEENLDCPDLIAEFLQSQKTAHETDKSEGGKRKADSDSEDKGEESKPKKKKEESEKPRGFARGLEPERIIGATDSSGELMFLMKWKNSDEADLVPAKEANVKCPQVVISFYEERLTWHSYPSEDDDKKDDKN
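AlphaScreen: HP1-beta (50 nM) preformed 30 min with biotin-H3(1-18)K9me3 peptide (50 nM) in PBS pH 7.4, 0.01% Tween-20. Compound added for 30 min at RT, then streptavidin donor/nickel chelate acceptor beads (10 ug/mL) for 30 min.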
G9a inh = inhibitors of human histone lysine methyltransferase G9a. Q96KQ7. G9a H3K9 monomethylation, AlphaScreen, 2 h. Potency, µM (top dose mostly 102 µM), for inactives: at the top dose activity, negative = inhibition, usual class: inhibitors. 350,000 tested, 8.8% active. AID 504332; also: % is scaled to controls: 0 for no effect and ±100 for the full control effect; nearly all actives have a fitted effect of over 75% in size
Target sequence (Q96KQ7 913-1193 limits assumed): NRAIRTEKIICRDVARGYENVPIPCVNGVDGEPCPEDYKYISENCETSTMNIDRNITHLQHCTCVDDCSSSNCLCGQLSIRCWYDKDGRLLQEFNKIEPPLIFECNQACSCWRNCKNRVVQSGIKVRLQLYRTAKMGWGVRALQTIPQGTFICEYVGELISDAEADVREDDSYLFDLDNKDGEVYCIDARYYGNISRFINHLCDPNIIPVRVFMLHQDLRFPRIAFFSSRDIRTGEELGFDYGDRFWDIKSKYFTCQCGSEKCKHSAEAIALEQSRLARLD
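Compounds were preincubated with 20 nM G9a for 15 min, after which biotinylated H3K9 peptide (500 nM) and SAM (20 uM) started a 2 h room-temperature reaction. Monomethylated product was quantified by antibody-based AlphaScreen chemiluminescence.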
BAZ2B block = inhibitors of human BAZ2B bromodomain | Q9UIF8 | AlphaScreen BAZ2B-H3K14Ac peptide displacement | Potency, µM (highest dose often 114 µM), inactives show at the highest dose activity change, negative = inhibition, actives largely listed as inhibitors | 360,000 tested, 4.4% active | AID 504333; also: % is scaled to controls: 0 for no effect and ±100 for the full control effect; nearly all actives have a fitted effect of over 60% in size
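Protein-peptide AlphaScreen: BAZ2B 50 nM, b-H3K14Ac 50 nM, 1x PBS pH 7.4 + 0.01% Tween-20. Preincubation 30 min RT; cpd 30 min RT (top 110 uM); beads 20 min RT, light-protected.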
Sfp inh = blocks B. subtilis Sfp PPTase activity; Q9F4F7; Biochemical Sfp PPTase activity, qHTS; Potency, µM, inactives show largest response in the series, negative = inhibition, most hits filed as inhibitors; 310,000 tested, 3.5% active; AID 1490;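 also: the enzyme is Sfp with the accession as filed and its product quenches rhodamine fluorescence; 0% = enzyme reaction without inhibitor and -100% = no enzyme wells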
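After 15 min at room temperature with compound, 15 nM Sfp received 5 uM rhodamine-CoA plus 12.5 uM BHQ-2-ybbR (50 mM Hepes pH 7.6, 10 mM MgCl2). Rate came from the fluorescence difference over 30 min, ex 525/em 598 nm.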
JMJD2A Tudor inh = blocks the human JMJD2A Tudor domain; O75164; AlphaScreen JMJD2A-Tudor / H3K4me3 peptide binding; Potency, µM (titrated, usually from 114 µM), for inactives: at the top dose activity change, negative = inhibition, actives largely listed as inhibitors; 390,000 tested, 4.4% active; AID 504339; also: % is scaled to controls: 0 for no effect and ±100 for the full control effect; nearly all actives have a fitted effect of over 50% in size
L3MBTL1 inh = blocks human L3MBTL1. AlphaScreen L3MBTL1–H3K9me1 peptide binding. Potency, µM (titrated, usually from 57.1 µM), for inactives: at the highest dose activity, negative = inhibition, usual class: inhibitors. 230,000 tested, 0.66% active. AID 485360; also: % is scaled to controls: 0 for no effect and ±100 for the full control effect; nearly all actives have a fitted effect of over 60% in size
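Read-out is AlphaScreen signal from streptavidin donor and nickel chelate acceptor beads (10 ug/mL final each) bridging L3MBTL1 (50 nM) and biotinylated K9-monomethylated H3(1-15) peptide (75 nM), after 30 min compound exposure at room temperature.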
* = called active by the depositor; ? = inconclusive; nt = no result given; ! = not active in a repeat; [ ] = remark or other dose. Most compounds without a hit are left out; they make up all but 12% or so of the library. Calls follow the shape of the dose curve; as a rule, active = well fitted curve in the direction sought with a large enough effect; inconclusive = small, poorly fitted or top-dose-only effect, or another doubt; inactive = no such curve, though single readings can be large; an effect the other way counts as inactive or inconclusive. Potency is read from the fitted curve at half-maximal effect.

SMILES | HP1b binding inh | G9a inh | BAZ2B block | Sfp inh | JMJD2A Tudor inh | L3MBTL1 inh
CC1=CC(C)(C)N2C(=O)C(=Nc3ccc(O)cc3)c3cccc1c32 | 40µM* | 5µM* | 35µM* | ? | -29%[11.4 µM] | 11µM*
COCCn1c(=O)c(-c2ccccc2)nc2cnc(OC)nc21 | nt | -7%[0.501 µM] | nt | 1% | nt | nt
Cc1cc(OCC(=O)N(C)C2CCCCC2)ccc1Cl | 26% | 74% | 0% | 10% | -2% | 20%
NC(=O)C1CCN(C(=O)CNC(=O)c2ccc(F)cc2)CC1 | 24% | nt | nt | nt | -1% | -7%
Cc1nc(SCc2ccc(OCCC(C)C)cc2)n[nH]1 | 29% | 50µM* | -15% | 6% | -15% | 7%
COC(=O)c1c(NC(=O)CCCOc2ccc(C)cc2)sc2c1CCCC2 | 39% | 14µM* | 5% | nt | 29% | nt
CCOc1ccc(NC(=O)C2CCCN(S(=O)(=O)c3ccc4[nH]c(=O)ccc4c3)C2)cc1 (centres undefined) | 6% | -8%[59 µM] | -24% | 21% | 50µM*! | nt
CC1(C)CC(=O)c2cc(N=C/C(C(=O)c3ccccc3)=C(\O)c3ccccc3)c(=O)oc2C1 | 36% | 25µM* | -28% | -7% | ? | 19%
O=c1c2ccccc2c(/C=N/n2cnnc2)c(O)n1-c1ccccc1 | 19% | -10%[12.7 µM] | ? | 15% | 89µM* | -10%
Cc1ccc(CN(C)C(=O)c2ccccc2Oc2ccccc2)o1 | -21% | ? | -35% | 14µM* | ? | 0%
O=C(Nc1nccs1)[C@@H]1CCCN1S(=O)(=O)c1ccccc1F | 32% | 40µM* | 7% | nt | 1% | -5%
Cc1ccccc1NC(=S)Nc1cccc2cnccc12 | -18% | 1.8µM* | -13% | 3.2µM* | -22% | -19%
CCOc1ccc(S(=O)(=O)NCCC(=O)N2CCN(c3ccccc3O)CC2)cc1 | 17% | -9%[2.33 µM] | 1% | nt | -14% | -3%
C(C#CCCCCCCCCC[n+]1ccccc1)#CCCCCCCCCC[n+]1ccccc1 | -21% | -19% | -7% | 50µM* | -8% | nt
Cc1ccc(NC(=O)CCCn2c3ccccc3c(=O)c3cc(C)ccc32)c(Br)c1 | 20% | 2%[59 µM] | 1% | nt | -4% | nt
CCCNC(=O)c1cn(CC)c2cc(N3CCN(C)CC3)c(F)cc2c1=O | 20% | -12%[12.7 µM] | 4% | 16% | 0% | nt
COc1ccc(CN(Cc2ccccc2)C(=O)CN2CCN(C)CC2)cc1COc1ccc(NC(C)=O)cc1 | -6% | nt | nt | nt | 35µM* | nt
Cn1nc(-c2ccc(Cl)cc2)cc1NC(=O)CCCC(=O)O | 55% | nt | 4% | 12% | 4% | 7%
O=C(C(=O)N1CCN(c2ccccc2Cl)CC1)c1c[nH]c2ccccc12 | 7%[57 µM] | -5% | 50µM* | 9% | ? | nt
Cc1ccc(NC(=O)Cn2cc3c(n2)CCC(C)C3)cc1C (centres undefined) | 11% | -2%[59 µM] | 2% | nt | -17% | nt
CN(Cc1ccccc1F)C(=O)c1ccccc1Sc1ccccc1C#N | 81% | nt | -14% | 2% | 12% | nt
CCCn1c2ccccc2c2cnn(CC(=O)NCc3ccccc3Cl)c(=O)c21 | -14% | 3%[59 µM] | 1% | nt | -24% | nt
Cc1cc(Cl)ccc1OCCCC(=O)N1CCOCC1 | 52% | ? | 1% | 8% | -2%[57.1 µM] | 0%
O=C1COc2ccc(-c3csc(=Nc4ccc(OC(F)F)cc4)n3CC3CCCO3)cc2N1 (centres undefined) | -15% | 27%[0.501 µM] | ? | 8% | ? | -21%
O=C(CN1CCCc2ccccc21)N/N=C/c1ccc(O)cc1O | -11% | 79µM* | -27% | 7% | ? | -15%
SMILES | HP1b binding inh | G9a inh | BAZ2B block | Sfp inh | JMJD2A Tudor inh | L3MBTL1 inh
Cc1ccc(-c2csc(NCCn3c(-c4ccncc4)nc4ccccc43)n2)cc1 | 6% | 20µM* | -37% | -9% | -23% | -3%
COc1ccc(OCCN(C)Cc2ccccc2)cc1 | 10% | ? | 4% | 1% | -26% | -2%
Nc1ccccc1-c1n[nH]c(=S)s1 | ? | 0.63µM* | ? | -25% | 28µM* | -2%
CCCc1nc2ccccc2n2c(-c3ccc(C)cc3)c3c(=O)n(C)c(=O)n(C)c3c12 | 62% | 17%[59 µM] | 4% | nt | 10% | nt
O=C(Cn1cnc2sc3c(c2c1=O)CCCC3)NCC(=O)Nc1ccc(F)cc1F | 21% | 39% | -20% | -7% | -2% | nt
COc1ccccc1[C@]1(C)ON(c2ccccc2C(F)(F)F)C1=O | 88% | 4%[0.501 µM] | 61% | nt | 48% | 16%
CCCn1c(=O)[nH]c(=O)c2c1nc(-c1cc([N+](=O)[O-])ccc1Cl)n2CCOC | 11% | -40% | -21% | 13% | -24% | nt
COc1ccc(S(=O)(=O)NCC2CCCO2)cc1NC(=O)c1ccccc1F (centres undefined) | 120% | 13% | -9% | -2% | -11% | nt
CCOC(=O)NC(=O)COC(=O)c1ccc(Sc2ncn[nH]2)c([N+](=O)[O-])c1 | 1% | 20µM* | 79µM* | 0% | -31% | 7%
Clc1ccc(-c2nc3ncccn3c2Nc2ccc3c(c2)OCO3)cc1 | 9% | 12% | -20% | 0% | -13%[57.1 µM] | -2%
Cc1ccc(-c2nnc3ccc(SCC(=O)c4ccccc4)nn23)cc1 | 9%[57 µM] | nt | nt | nt | -5%[57.1 µM] | nt
O=[N+]([O-])c1cc(/C=N/N2CCN(Cc3ccccc3)CC2)ccc1Cl | ? | 28µM* | 11µM* | -3% | ? | -8%
CCOC(=O)c1cccc(OCC(O)CNCCOc2ccccc2F)c1 (centres undefined) | 71µM* | 50µM* | ? | -22% | 18µM* | nt
O=C(NCCCNC(=O)c1cncc(O)c1)c1cncc(O)c1 | 35% | 50µM* | ? | 1% | -2%[11.4 µM] | nt
COc1ccc(CCNC(=O)CSc2nnc(-c3ccco3)c(-c3ccco3)n2)cc1OC | nt | 8.9µM* | 45µM* | 20µM* | nt | nt
O=[N+]([O-])c1cc2c(c(CSc3ncccn3)c1)OCOC2 | 11% | -2% | -37% | 19% | -23% | -4%
O=C(CSc1ccccn1)c1ccc(F)cc1 | 1% | ? | 10% | ? | -15% | 1%
CCC1CCCCN1S(=O)(=O)c1ccc(C(=O)Nc2nnc(C3CC3)o2)cc1 (centres undefined) | 50% | nt | 50µM* | 14% | -17% | nt
O=C(CSc1nc2cc(Cl)ccc2s1)c1ccco1 | 56% | 15% | 44% | -3% | 29% | 7%
Cc1cc(S(=O)(=O)N(Cc2ccccn2)Cc2ccco2)ccc1-n1cnnn1 | 11% | 25µM* | ? | 7% | -27% | -6%
